# In all, about 69,000 compounds went through this assay and about 950 (1.4%) showed an effect of 50% or more. What follows is part of a selection rich in strong results, with near analogues and random picks from the rest.
# Test system: Mycobacterium tuberculosis
# Experiment: Cornell M. t heat shock assay; also: in the data most compounds retested in dose-response had high values
# Assay type: functional, organism-based
# Set-up: dose or concentration left out as unconfirmed
row,Compound,Percent Effect
1,CCN1c2ccc(-c3cncn3CC(=O)NC(C)(C)C)cc2CC1C.Cl (centres undefined),85.85%
2,COc1ccccc1N1CCC(CNCc2cccc(OC)c2OC)C1 (centres undefined),81.84%
3,Cc1nc(-c2ccc(CNS(=O)(=O)N(C)C)cc2)ccc1C(N)=O,10.37%
4,Cc1ccc(C(=O)N2C[C@@H]3OCCN(CCN4CCCC4)[C@@H]3C2)cn1.O=C(O)C(F)(F)F,8.47%
5,CC(C)(C)OC(=O)NCC1CCCCN1Cc1ccncc1 (centres undefined),24.03%
6,Cc1ccc(C(=O)N2CC(=O)N(Cc3cccs3)CC(O)C2)cc1 (centres undefined),58.25%
7,Cc1cnn(C2CN(Cc3nc4cc(Cl)ccc4n3C)C2)c1,84.58%
8,Br.Cc1ccc(C(=O)CN(C2=NCCCCC2)c2ccccc2)cc1,26.5%
9,COc1ccccc1N1CCN(Cc2ncc(C)c(OC)c2C)CC1=O,18.05%
10,c1ccc(CCN2CCCC2c2ccnc(Nc3cnccn3)n2)cc1 (centres undefined),57.03%
11,CC(Nc1nc(-c2ccncc2)nc2c1CCNC2)c1ccccc1 (centres undefined),18.8%
12,NC(=O)CN1CCC(c2csc(Nc3cnccn3)n2)CC1,-13.81%
13,CN(Cc1cn2c(n1)CN(c1ncc(F)cn1)CC2)Cc1ccco1.O=C(O)C(F)(F)F.O=C(O)C(F)(F)F,8.494%
14,COc1ccc(NC(=O)Cn2nc(C)c(C)cc2=O)cc1OC,2.159%
15,CC(=O)N1N=C(c2ccccc2)OC1C(=O)NCCc1ccc(C)cc1 (centres undefined),30.4%
16,CN(Cc1noc(C2CC2)n1)C1CCN(Cc2ccncc2)C1 (centres undefined),51.32%
17,O=C(NCCn1ccnc1)c1cccc(Br)c1,24.48%
18,COc1ccccc1Oc1ncccc1CNC(=O)[C@@H](C)NC(C)=O,11.05%
19,CCN1C(=O)CC[C@]12CC[C@@H](NC(=O)NCc1cccnc1)CC2.O=C(O)C(F)(F)F,4.335%
20,Cc1cc(=O)[nH]c(-n2nc(C)c(CCC(=O)NCC(C)C)c2C)n1,98.01%
21,Cn1cc(C(=O)N2CC[C@@H]3[C@@H]2CCN3Cc2cccnc2)cn1.O=C(O)C(F)(F)F.O=C(O)C(F)(F)F,-1.797%
22,O[C@@H]1CN(c2nc3ccccc3s2)CC[C@H]1c1ccc2c(c1)OCO2,-12.43%
23,COc1ccc2[nH]cc(C(=O)CNc3nc(C)cs3)c2c1.I,4.496%
24,CN(C)C(=O)CN1CCOCC2(C1)CN(c1ncccn1)CCO2.O=C(O)C(F)(F)F (centres undefined),-21.69%

row,Compound,Percent Effect
1,Cl.O=C1CC2(CCNCC2)C(=O)N1Cc1ccc(F)cc1,-13.65%
2,CCN(C)c1ncnc2c1CCN(Cc1ccsc1)CC2.O=C(O)C(F)(F)F.O=C(O)C(F)(F)F,-17.94%
3,Cc1ccc(C(=O)N2CCc3ncnc(-c4cnn(C)c4)c3CC2)cn1.O=C(O)C(F)(F)F,-33.4%
4,O=C(NC1CCCN(c2ccc(OC(F)F)cc2)C1)c1cnccn1 (centres undefined),27.97%
5,Cc1ncc(CN2CCCN(Cc3noc(C4CC4)n3)CC2)s1,6.148%
6,COc1ccc(CC(=O)N2CCN(c3nccn3C)CC2)cc1.Cl,6.481%
7,Cn1c(N2CCOCC2)nc2cc(C(=O)N3CCCOCC3)ccc21,-23.59%
8,O=C(NCCOCCO)c1cccnc1Oc1ccc(Cl)cc1,43.92%
9,Cn1cccc1C(=O)NC[C@]12COC[C@H]1CN(Cc1nccs1)C2.O=C(O)C(F)(F)F,-42.54%
10,Cc1nc(NC2CCCC2)c2c(n1)c(C)nn2C,15.85%
11,Cn1cc(C2COC3(CCN(C(=O)Cc4ccccc4)CC3)C2)cn1 (centres undefined),32.13%
12,CCCOC1CCCN(c2ccnc(C(=O)NCc3ccco3)c2)C1 (centres undefined),56.57%
13,COCC(=O)N1CCCC1c1cccc(Nc2ncc(C)s2)n1 (centres undefined),102.5%
14,COc1cc(N2C[C@@H]3CC[C@H](C2)N(CC2CCC2)C3=O)ncn1,-13.86%
15,Cc1cc2c(=O)n3c(nc2s1)CCN(Cc1cnc(C)n1C)CC3.Cl,0.614%
16,CC(=O)OC1CN(c2nc3c(C)cccc3s2)C1,-13.72%
17,c1ccc(-c2nc(CNCCn3cccn3)cs2)nc1,-25.33%
18,CN1CCC(c2nc3ccc(-c4cccc(F)c4)cn3n2)CC1.O=C(O)C(F)(F)F,3.867%
19,Cc1ccc(Nc2nccc(C3CCN(C(=O)CN)C3)n2)nc1.Cl (centres undefined),-1.968%
20,Cc1nn(-c2cc(Cl)cc(Cl)c2)c(C)c1CCC(=O)O,19.8%
21,COc1cccc(S(=O)(=O)NC(=O)CCC2CCCO2)c1 (centres undefined),15.02%
22,Cc1nc(C)n(CC2CCCN2Cc2nc3ccccc3c(=O)[nH]2)n1 (centres undefined),-31.26%
23,COC1COC2(CCN(Cc3cccc(Cl)c3)CC2)C1.O=C(O)C(F)(F)F (centres undefined),-14.26%
24,CN(CC(=O)N(C)C1CCCCC1)Cc1nc2c(cnn2C)c(=O)[nH]1,-5.559%

row,Compound,Percent Effect
1,Cc1cccc(N2CC[C@@H]3CN(C(=O)c4ccco4)CCO[C@@H]3C2)n1.O=C(O)C(F)(F)F,6.087%
2,Cc1cnn(CCNCc2csc(-c3ccc(C(N)=O)cc3)n2)c1,-3.906%
3,CCc1ccc(C2CCCN2C(=O)NCC(=O)NCC(C)C)o1 (centres undefined),-12.75%
4,O=C(Nc1ccc(N2CCCCC2)nc1)N1CCc2sccc2C1,18.45%
5,CNc1cncc(C2CCCN2Cc2ccccc2OCC(=O)O)n1 (centres undefined),2.446%
6,CO[C@H]1CCN(C(=O)c2ccsc2)[C@@H]2CN(CC3CC3)C[C@H]12.O=C(O)C(F)(F)F,-4.831%
7,CNC(=O)CN1CCOCC12CCN(C(=O)c1ccccc1)CC2.O=C(O)C(F)(F)F,-17.78%
8,CN(C)Cc1cc(=O)n2c(n1)CN(S(=O)(=O)C1CC1)CCC2.O=C(O)C(F)(F)F,14.69%
9,COc1nc2cc(C)ccc2cc1CN(C)Cc1n[nH]c2c1CCCC2,2.274%
10,CSc1nccc(-c2cccc(-c3ccn(CC4COCCO4)n3)c2)n1 (centres undefined),87.01%
11,Cc1ccc(Cl)cc1N1CCC(CNC(=O)CCn2ccnc2)C1 (centres undefined),172.3%
12,Cc1ccc(CN(Cc2cccnc2)C2CC(C)(C)NC(C)(C)C2)s1.O=C(O)CC(O)(CC(=O)O)C(=O)O,-4.253%
13,CCn1nc(C)c(CN(Cc2ccccn2)Cc2ccccc2Cl)c1C,58.2%
14,O=C(NCc1ccccn1)[C@H]1COC[C@H]2CN(Cc3ccoc3)C[C@H]21.O=C(O)C(F)(F)F.O=C(O)C(F)(F)F,2.625%
15,c1ccc(Oc2ccc(OC34CCCN(CC3)C4)cc2)cc1 (centres undefined),98.13%
16,Cc1ccc(NC(=O)NC(C)Cn2cccn2)cc1 (centres undefined),0.5452%
17,O=C(NCc1ccccn1)[C@@H]1CCO[C@@H]2CCN(Cc3ccoc3)C[C@H]21.O=C(O)C(F)(F)F.O=C(O)C(F)(F)F,8.703%
18,O=C(c1ccoc1)N1CCn2cnc(COCC3CC3)c2C1,1.475%
19,CC(CCSc1ccccc1)N1CCN(C(=O)c2cccs2)CC1 (centres undefined),96%
20,Cc1nc(C)n(CC2CCCN(CC(=O)Nc3nncs3)C2)n1 (centres undefined),11.86%
21,Cc1cnn(CC2CCCN2Cc2nc(N)c3ccccc3n2)c1 (centres undefined),64.38%
22,COc1ccccc1CN1CC(OC)CN(C(=O)CC(C)C)CC1=O (centres undefined),-13.24%
23,OCCNc1cc(N2CCC(n3cc(C4CCCC4)nn3)CC2)ncn1,8.872%
24,COCCNc1nc(C)nc2c1CCN(C[C@H]1CC[C@@H](N)CC1)CC2,-33.02%

row,Compound,Percent Effect
1,CC(Cn1cccn1)NCc1csc2c1CCCC2 (centres undefined),-4.744%
2,Cc1nc(C)n(CC2CCCN2Cc2cn3c(C)cccc3n2)n1 (centres undefined),-6.121%
3,Fc1cc(F)cc(CN2CCC(c3cc4ncccc4cn3)CC2)c1,17.06%
4,Cc1cc(CN2CCC(CNC(=O)c3nccc4ccccc34)C2)[nH]n1 (centres undefined),59.25%
5,COCCN1C2(CCN(CC3CC3)C2)c2ccccc2S1(=O)=O.O=C(O)C(F)(F)F (centres undefined),3.018%
6,CC(C)C[C@H](N)c1nnc(SCC(=O)Nc2ccc(Br)cc2)o1.Cl,9.958%
7,Cc1cccc(C2CCCN2S(=O)(=O)N(C)C)n1 (centres undefined),-7.65%
8,CCOc1cccc(C(=O)Nc2ccn(CC)n2)c1,10.2%
9,O=C(O)C(F)(F)F.c1cnc(N2CCCC3(CCN(CC4CCOC4)CC3)C2)nc1 (centres undefined),-17.62%
10,CCCc1cc(NCCN2CCNC2=O)n2nccc2n1,-6.778%
11,O=C(O)C(F)(F)F.O=C(O)c1c(-c2cccnc2)ncc2c1CCN(CC1CCOC1)C2 (centres undefined),-9.377%
12,CC(C)CN1C[C@H](COCc2ccccc2)Oc2ncccc2C1=O,61.32%
13,CSc1ncccc1C(=O)Nc1ccc(Cn2ccccc2=O)cc1,5.912%
14,COCCCNC(=O)CN(C)C(=O)c1ccccc1O,-10.97%
15,O=c1cc(CN2CCCC2)nc2n1CCCN(CC1CC1)C2,59.59%
16,O=C(CC1CC1)N1C[C@@H]2CCN(c3cccnc3)C[C@@H]2C1.O=C(O)C(F)(F)F,-11.14%
17,CCC(CNC(=O)c1ccccc1Br)N1CCc2ccccc2C1 (centres undefined),-2.045%
18,O=C([C@H]1C[C@@H]2CN(c3ncc(F)cn3)C[C@H]1O2)N1CCOCC1,19.91%
19,O=C(CN1CCOC(CNc2cccnn2)C1)NCc1cccs1 (centres undefined),104.8%
20,Cc1cc(C(=O)N2CCN(c3nc4c(C(C)C)cccc4s3)CC2)on1,-0.7761%
21,Cc1cccn2cc(CN3CCCC(c4noc(C5CC5)n4)C3)nc12 (centres undefined),100.9%
22,O=C(NC1CC1)[C@@H]1CCO[C@@H]2CCN(Cc3ccsc3)C[C@H]21.O=C(O)C(F)(F)F,-0.7242%

# Reference: ChEMBL document CHEMBL3988442, “University of Dundee, Small-Polar-MMV Screening Library” (2021)
